PubChem BioAssay AID485313 (National Center for Advancing Translational Sciences (NCATS), 2010)
Out of some 320,000 compounds screened, about 7,600 (2.4%) were called active. Another 3% or so got no clear call; they are omitted. This is one part of a sample in which actives are shown more often than they occur. A number with no mark means an inactive call. The call rests on the fitted dose curve; in most records, active means well fitted activation curve with a large enough effect; inconclusive means small, poorly fitted or top-dose-only effect; inactive means no such curve, though single readings can be large or run the other way.

experiment: qHTS Assay for NPC1 Promoter Activators; conditions: Huh7 NPC1 promoter luciferase reporter, 24 h; series mostly up to 9.22 µM; activation: at the top concentration; further: nearly all actives have a fitted effect of over 60% in size;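 on activation: reporter is driven by a mutant NPC1 promoter; % of control where 0% means no effect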
Summary of the method: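 Huh7 reporter cells (NPC1 promoter driving luciferase) are dosed with compound for 24 h at 37 °C, 5% CO2; luciferase detection reagent is then added and luminescence measured after 10 min at ambient temperature.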
Potency means the concentration at half of the fitted maximal effect.

**Q.** Which “activation” value does the source give for `N#Cc1ccc(CN2CCN(CC(=O)Nc3ccccc3C(=O)NC3CC3)CC2)cc1` here?
**A.** 0.497%

**Q.** For `CCCc1ccc(OCCNC(=O)c2ccccc2Br)cc1`, which “activation” value is on record?
**A.** 11%

**Q.** For `CC1(C)O[C@@H]2[C@H](O1)[C@@H](COS(=O)(=O)O)O[C@H]2n1cnc2c(=O)[nH]cnc21`, which “activation” value is on record?
**A.** 0.178%

**Q.** For `COc1cc2ccccc2cc1C(=O)Nc1nc(C)c(C(C)=O)s1`, which Potency is on record?
**A.** 3980 nM (active)

**Q.** Which “activation” value does the source give for `O=C(Nc1ccccc1N1CCOCC1)c1csc2c1CCCC2` here?
**A.** 3.7%

**Q.** With `CC(Oc1ccc(Br)cc1)C(=O)NC1CCCCCC1` (centres undefined) as the molecule, how does the “activation” value read?
**A.** 17.9%

**Q.** Which “activation” value does the source give for `CC(=O)c1ccc(N2CCN(C(=O)c3ccc(Cl)c(S(=O)(=O)NC4CC4)c3)CC2)c(F)c1` here?
**A.** -2.68%

**Q.** For `COc1ccccc1OCCNC(=O)CCNC(=O)c1ccccc1Cl`, which “activation” value is on record?
**A.** 0.549%

**Q.** For `CC(=O)c1cccc(S(=O)(=O)N2CCC(n3nnc4cc(F)ccc43)CC2)c1`, which “activation” value is on record?
**A.** -0.438%

**Q.** Which “activation” value does the source give for `Cc1ccc(C(=O)N/C(=C/c2cccs2)C(=O)NCC2CCCO2)cc1` (centres undefined) here?
**A.** -0.594%

**Q.** With `COc1ccc(N2C(=O)CCC(C(=O)Nc3ccccn3)C2c2ccc(OC)c(OC)c2)cc1` (centres undefined) as the molecule, how does the “activation” value read?
**A.** 0.515%

**Q.** For `COc1ccc(C(=O)Nc2cccc(S(C)(=O)=O)c2)cc1`, which “activation” value is on record?
**A.** 2.72%

**Q.** With `COc1ccc(OC)c(/C=N/NC(=O)c2ccc[n+](CC(=O)c3ccccc3)c2)c1` as the molecule, how does the “activation” value read?
**A.** 2.89%

**Q.** With `COc1ccc(CNc2nccs2)cc1` as the molecule, how does the “activation” value read?
**A.** 21.7%

**Q.** With `O=c1c(-c2ccccc2)coc2cc(O)ccc12` as the molecule, how does the Potency read?
**A.** 3160 nM (active)

**Q.** For `CCn1nc(C(=O)Nc2ccc(N3CCOCC3)cc2)c2ccccc2c1=O`, which “activation” value is on record?
**A.** 5.27%

**Q.** Which “activation” value does the source give for `COc1ccccc1OCC(=O)OCc1cc(-c2ccco2)on1` here?
**A.** -0.0859%

**Q.** For `Cc1ccc(SCCC(=O)NCc2ccccn2)cc1`, which “activation” value is on record?
**A.** -9.37%

**Q.** With `COc1cccc(C(=O)Nc2ccc(N3CCCC3)cc2)c1` as the molecule, how does the Potency read?
**A.** 891 nM (active)

**Q.** With `CCOc1cc(/C=C/C(=O)OCC(=O)NCCN2C(=O)CSC2=O)ccc1OCC(C)C` as the molecule, how does the “activation” value read?
**A.** 0.0126%

**Q.** For `COc1cc(C(=O)OCc2ccc([N+](=O)[O-])cc2)cc(OC)c1OC`, which “activation” value is on record?
**A.** -0.326%

**Q.** With `O=C(NCc1cccnc1)c1cn(-c2ccccc2)nc1-c1cccs1` as the molecule, how does the “activation” value read?
**A.** 15.3%

**Q.** Which Potency does the source give for `Cc1ccc(-n2c(C)cc(C(=O)CSc3nnc4ccccn34)c2C)cc1` here?
**A.** 891 nM (active)

**Q.** With `COc1ccccc1-c1nnc(SCC(=O)N2CC(C)CC(C)C2)o1` (centres undefined) as the molecule, how does the “activation” value read?
**A.** 1.65%

**Q.** Which “activation” value does the source give for `Cn1c(S(=O)(=O)O)nc2ccccc21` here?
**A.** -5.2%

**Q.** With `COc1ccc(CS(=O)/C(Cl)=C(/Cl)C(=O)Nc2ccc(OC)nc2)cc1` (centres undefined) as the molecule, how does the “activation” value read?
**A.** -23.3%

**Q.** Which “activation” value does the source give for `O=S(=O)(c1cccc(S(=O)(=O)N2CCC(n3nnc4ccccc43)CC2)c1)N1CCCCC1` here?
**A.** -1.28%

**Q.** With `O=c1cc(CCl)nc2scc(-c3ccccc3)n12` as the molecule, how does the “activation” value read?
**A.** -0.115%

**Q.** Which “activation” value does the source give for `CCOC(=O)N1CCC(NC(=O)CCc2ccccc2)CC1` here?
**A.** -2.93%

**Q.** With `Cc1cc(C)n2nc(C(=O)OCC(=O)N(C)CC(=O)Nc3ccc(F)cc3)nc2n1` as the molecule, how does the “activation” value read?
**A.** -10.3%

**Q.** With `N#Cc1c(NC(=O)C2CCCO2)sc2c1CCCCC2` (centres undefined) as the molecule, how does the Potency read?
**A.** 3550 nM (active)

**Q.** Which Potency does the source give for `Cc1sc(NC(=O)c2ccc3ncsc3c2)c(C(N)=O)c1C` here?
**A.** 1580 nM (active)

**Q.** Which “activation” value does the source give for `CCCc1ccc(C(=O)COC(=O)CN2C(=O)NC3(CCCCC3C)C2=O)cc1` (centres undefined) here?
**A.** 1.15%

**Q.** Which “activation” value does the source give for `N#Cc1ccc(C2=CC(=O)C[C@H](c3ccc(Cl)cc3)C2)cc1` here?
**A.** 7.18%

**Q.** With `O=C(CNC(=O)c1ccccc1Br)NNC(=O)c1cccs1` as the molecule, how does the “activation” value read?
**A.** -6.99%

**Q.** With `Cc1cc(NC(=O)CSc2nc3c(cc2C#N)CCCCC3)no1` as the molecule, how does the Potency read?
**A.** 1410 nM (active)

**Q.** With `O=C(CSc1nc2[nH]c(=O)[nH]c(=O)c2s1)Nc1cccc(F)c1` as the molecule, how does the “activation” value read?
**A.** -6.24%

**Q.** With `COc1ccc(C(=O)N2CCN(c3ccc(C(C)=O)cc3F)CC2)cc1S(=O)(=O)NC1CC1` as the molecule, how does the “activation” value read?
**A.** 11.8%

**Q.** Which “activation” value does the source give for `O=C1N/C(=N\N=C\c2ccco2)SC1Cc1ccc(F)cc1` (centres undefined) here?
**A.** -12.3%

**Q.** Which “activation” value does the source give for `Clc1ccc(-c2csc(-c3ccncc3)n2)cc1` here?
**A.** 29.2%

**Q.** Which “activation” value does the source give for `CC(C)(C)C(=O)OCc1nc(-c2ccc(O)c(O)c2)cs1` here?
**A.** -3.2%

**Q.** With `O=C(Nc1ccn(Cc2ccccc2)n1)c1cccc(F)c1` as the molecule, how does the Potency read?
**A.** 3980 nM (active)

**Q.** Which “activation” value does the source give for `O=C(COc1cccc(-n2cnnn2)c1)NCCC1=CCCCC1` here?
**A.** -1.1%

**Q.** With `Cc1ccc(NC(=O)C(c2ccccc2)N2CCN(C(=O)c3ccco3)CC2)cc1` (centres undefined) as the molecule, how does the “activation” value read?
**A.** -1.36%

**Q.** With `CS(=O)(=O)N1CCN(c2cccc(Cl)n2)CC1` as the molecule, how does the “activation” value read?
**A.** 2.53%

**Q.** With `COc1ccc(OC)c(S(=O)(=O)n2c([N+](=O)[O-])cnc2C)c1` as the molecule, how does the “activation” value read?
**A.** 0.779%

**Q.** Which “activation” value does the source give for `COc1ccc(C(=O)NCc2ccc(C)cc2)cc1S(=O)(=O)N1CCCC1` here?
**A.** -2.7%

**Q.** For `O=C(CCNC(=O)c1ccc(Br)cc1)NCC(c1ccco1)N1CCCCC1` (centres undefined), which “activation” value is on record?
**A.** -0.553%

**Q.** With `O=C(CN1C(=O)CCS(=O)(=O)c2ccccc21)NCc1ccc(F)cc1` as the molecule, how does the “activation” value read?
**A.** 9.64%

**Q.** With `CN(C)C1=NC[C@H](Cc2ccccc2)N1CCc1ccc(F)cc1` as the molecule, how does the “activation” value read?
**A.** -6.2%

**Q.** For `O=C(Cc1cccs1)Nc1ccc([N+](=O)[O-])cc1`, which “activation” value is on record?
**A.** 1.42%

**Q.** Which Potency does the source give for `Cc1nnc(NC(=O)/C=C/c2ccco2)s1` here?
**A.** 2510 nM (active)

**Q.** With `Brc1ccccc1C1N=C(c2ccccc2)NO1` (centres undefined) as the molecule, how does the Potency read?
**A.** 3980 nM (active)

**Q.** Which “activation” value does the source give for `CN(CC(=O)Nc1ccc(Cl)cc1)CC(=O)Nc1cccc2ccccc12` here?
**A.** -4.37%
